Columns and labels:
Assay in all cases: DAPPL (digital affinity profiling via proximity ligation, sequencing); 10 mM Tris-HCl pH 7.5, 50 mM NaCl, 1 mM DTT, 4% glycerol, room temperature, 30 min; GST-TFs on glutathione beads, 16-mer random dsDNA library, 0.1% formaldehyde crosslink after washing; high values mean tight binding
FLI1 = target: T1, FLI1 (Homo sapiens, UniProt Q01543 1-452); details: protein: recombinant; tags: N-terminal GST; dsDNA, one strand shown
T1 sequence: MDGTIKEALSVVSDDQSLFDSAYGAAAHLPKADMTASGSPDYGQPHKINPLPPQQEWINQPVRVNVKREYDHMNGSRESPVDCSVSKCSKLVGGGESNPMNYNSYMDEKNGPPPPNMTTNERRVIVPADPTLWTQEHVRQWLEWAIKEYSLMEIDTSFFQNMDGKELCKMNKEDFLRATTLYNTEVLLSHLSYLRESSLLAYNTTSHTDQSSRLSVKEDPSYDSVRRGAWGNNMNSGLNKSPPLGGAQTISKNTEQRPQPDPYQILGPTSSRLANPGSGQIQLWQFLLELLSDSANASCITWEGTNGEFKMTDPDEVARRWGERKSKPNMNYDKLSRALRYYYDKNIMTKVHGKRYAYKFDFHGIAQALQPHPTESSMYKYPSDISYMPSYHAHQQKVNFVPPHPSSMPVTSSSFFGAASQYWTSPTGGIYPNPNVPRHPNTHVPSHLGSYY
Summary of the method: (§1)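 Pools of DNA-barcoded human transcription factors, expressed in yeast as GST fusions on glutathione beads and combined with a tag-only sample, were incubated with 200 nmole of a 16-mer random double-stranded DNA library. Incubation took 30 min at room temperature in Tris/NaCl/DTT/glycerol buffer and was followed by washing, 0.1% formaldehyde crosslinking, proximity ligation (BsaI/T4 ligase, 1 h, 37 °C), PCR amplification and sequencing on an Illumina NextSeq500. Binding signal is the ratio of a hexamer's read frequency for a factor to its frequency for the tag-only sample.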

ELK1 = target: T2, ELK1 (Homo sapiens, UniProt P19419 1-428); details: protein: recombinant; tags: N-terminal GST; dsDNA, one strand shown
T2 sequence: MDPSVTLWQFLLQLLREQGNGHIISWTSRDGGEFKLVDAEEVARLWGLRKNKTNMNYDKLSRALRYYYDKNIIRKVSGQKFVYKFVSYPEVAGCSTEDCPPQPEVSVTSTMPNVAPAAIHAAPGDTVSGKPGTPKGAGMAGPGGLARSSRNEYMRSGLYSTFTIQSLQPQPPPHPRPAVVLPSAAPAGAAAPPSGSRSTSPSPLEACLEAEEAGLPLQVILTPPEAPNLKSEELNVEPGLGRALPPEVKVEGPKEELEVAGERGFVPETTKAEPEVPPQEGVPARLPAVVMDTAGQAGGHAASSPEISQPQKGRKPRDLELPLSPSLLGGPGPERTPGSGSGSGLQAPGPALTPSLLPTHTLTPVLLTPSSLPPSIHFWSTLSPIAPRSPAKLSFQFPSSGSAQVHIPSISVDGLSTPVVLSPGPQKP
Summary of the method: as §1

GABPA = target: T3, GABPA (Homo sapiens, UniProt Q06546 1-454); details: protein: recombinant; tags: N-terminal GST; dsDNA, one strand shown
T3 sequence: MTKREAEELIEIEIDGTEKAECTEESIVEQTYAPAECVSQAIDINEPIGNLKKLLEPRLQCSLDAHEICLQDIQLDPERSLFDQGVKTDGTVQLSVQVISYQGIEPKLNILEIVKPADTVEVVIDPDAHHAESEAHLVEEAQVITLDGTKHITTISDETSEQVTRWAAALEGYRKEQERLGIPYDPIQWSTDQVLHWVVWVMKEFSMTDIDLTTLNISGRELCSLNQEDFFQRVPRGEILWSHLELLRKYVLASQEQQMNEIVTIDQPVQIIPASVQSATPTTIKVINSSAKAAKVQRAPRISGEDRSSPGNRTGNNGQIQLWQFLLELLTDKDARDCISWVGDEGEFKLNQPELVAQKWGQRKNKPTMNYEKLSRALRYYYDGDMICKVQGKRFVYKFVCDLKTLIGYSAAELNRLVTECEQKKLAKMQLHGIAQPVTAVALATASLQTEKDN
Summary of the method: as §1

ERG = target: T4, ERG (Homo sapiens, UniProt P11308 1-479); details: protein: recombinant; tags: N-terminal GST; dsDNA, one strand shown
T4 sequence: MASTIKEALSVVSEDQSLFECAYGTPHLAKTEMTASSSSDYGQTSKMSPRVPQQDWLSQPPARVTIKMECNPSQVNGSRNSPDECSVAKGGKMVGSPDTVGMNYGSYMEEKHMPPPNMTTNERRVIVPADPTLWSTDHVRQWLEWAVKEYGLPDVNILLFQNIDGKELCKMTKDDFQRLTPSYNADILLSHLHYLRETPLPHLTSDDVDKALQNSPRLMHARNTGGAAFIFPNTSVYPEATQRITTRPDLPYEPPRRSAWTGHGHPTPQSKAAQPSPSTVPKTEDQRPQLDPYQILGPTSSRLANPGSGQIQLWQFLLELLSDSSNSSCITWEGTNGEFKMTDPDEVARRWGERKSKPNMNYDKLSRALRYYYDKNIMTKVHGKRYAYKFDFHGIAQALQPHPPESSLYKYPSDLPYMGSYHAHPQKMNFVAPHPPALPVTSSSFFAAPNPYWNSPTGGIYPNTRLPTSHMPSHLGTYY
Summary of the method: as §1

ELF1 = ELF1 (Homo sapiens, UniProt P32519 1-619); details: protein: recombinant; tags: N-terminal GST; dsDNA, one strand shown
Summary of the method: as §1

EHF = target: T5, EHF (Homo sapiens, UniProt Q9NZC4 1-300); details: protein: recombinant; tags: N-terminal GST; dsDNA, one strand shown
T5 sequence: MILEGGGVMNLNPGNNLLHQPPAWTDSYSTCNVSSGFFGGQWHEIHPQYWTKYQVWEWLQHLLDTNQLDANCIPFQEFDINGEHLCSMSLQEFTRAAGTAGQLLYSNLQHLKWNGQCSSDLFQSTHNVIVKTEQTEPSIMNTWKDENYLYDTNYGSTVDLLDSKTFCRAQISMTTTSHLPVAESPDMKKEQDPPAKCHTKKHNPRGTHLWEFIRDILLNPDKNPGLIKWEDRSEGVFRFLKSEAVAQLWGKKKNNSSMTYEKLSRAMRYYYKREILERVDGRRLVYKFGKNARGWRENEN
Summary of the method: as §1

SPI1 = SPI1 (Homo sapiens, UniProt P17947 1-270); details: protein: recombinant; tags: N-terminal GST; dsDNA, one strand shown
Summary of the method: as §1

SPIB = SPIB (Homo sapiens, UniProt Q01892 1-262); details: protein: recombinant; tags: N-terminal GST; dsDNA, one strand shown
Summary of the method: as §1

ELK3 = target: T6, ELK3 (Homo sapiens, UniProt P41970 1-407); details: protein: recombinant; tags: N-terminal GST; dsDNA, one strand shown
T6 sequence: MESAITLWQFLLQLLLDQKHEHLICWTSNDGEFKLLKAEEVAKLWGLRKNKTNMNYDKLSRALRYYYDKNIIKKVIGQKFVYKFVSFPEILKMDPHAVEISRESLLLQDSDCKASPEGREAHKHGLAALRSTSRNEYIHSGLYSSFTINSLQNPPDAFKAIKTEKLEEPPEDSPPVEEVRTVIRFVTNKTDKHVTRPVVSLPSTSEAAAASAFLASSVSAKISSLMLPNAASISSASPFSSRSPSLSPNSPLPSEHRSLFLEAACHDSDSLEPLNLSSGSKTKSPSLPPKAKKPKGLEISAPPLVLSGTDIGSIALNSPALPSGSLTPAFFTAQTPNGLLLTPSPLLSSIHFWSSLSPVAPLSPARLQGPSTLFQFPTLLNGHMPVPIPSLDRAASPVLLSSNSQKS
Summary of the method: as §1

FEV = target: T7, FEV (Homo sapiens, UniProt Q99581 1-238); details: protein: recombinant; tags: N-terminal GST; dsDNA, one strand shown
T7 sequence: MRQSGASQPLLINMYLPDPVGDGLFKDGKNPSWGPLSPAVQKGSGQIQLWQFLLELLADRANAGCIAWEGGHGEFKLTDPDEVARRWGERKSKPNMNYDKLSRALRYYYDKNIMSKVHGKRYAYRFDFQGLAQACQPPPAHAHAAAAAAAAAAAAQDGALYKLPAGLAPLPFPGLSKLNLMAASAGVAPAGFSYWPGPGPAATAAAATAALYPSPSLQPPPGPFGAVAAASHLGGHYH
Summary of the method: as §1

ETV5 = ETV5 (Homo sapiens, UniProt P41161 1-510); details: protein: recombinant; tags: N-terminal GST; dsDNA, one strand shown
Summary of the method: as §1

HSF1 = HSF1 (Homo sapiens, UniProt Q00613 1-529); details: protein: recombinant; tags: N-terminal GST; chain copies: 3; dsDNA, one strand shown
Summary of the method: as §1

SPIC = target: T8, SPIC (Homo sapiens, UniProt Q8N5J4 1-248); details: protein: recombinant; tags: N-terminal GST; dsDNA, one strand shown
T8 sequence: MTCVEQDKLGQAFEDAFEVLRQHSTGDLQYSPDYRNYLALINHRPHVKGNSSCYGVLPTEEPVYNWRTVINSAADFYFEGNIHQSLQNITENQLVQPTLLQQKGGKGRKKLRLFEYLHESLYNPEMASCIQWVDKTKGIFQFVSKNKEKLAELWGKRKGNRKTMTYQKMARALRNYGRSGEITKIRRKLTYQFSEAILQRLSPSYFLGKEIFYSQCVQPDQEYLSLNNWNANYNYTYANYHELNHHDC
Summary of the method: as §1

ELF4 = ELF4 (Homo sapiens, UniProt Q99607 1-663); details: protein: recombinant; tags: N-terminal GST; dsDNA, one strand shown
Summary of the method: as §1

ELK4 = target: T9, ELK4 (Homo sapiens, UniProt P28324-2 1-405); details: protein: recombinant; tags: N-terminal GST; dsDNA, one strand shown
T9 sequence: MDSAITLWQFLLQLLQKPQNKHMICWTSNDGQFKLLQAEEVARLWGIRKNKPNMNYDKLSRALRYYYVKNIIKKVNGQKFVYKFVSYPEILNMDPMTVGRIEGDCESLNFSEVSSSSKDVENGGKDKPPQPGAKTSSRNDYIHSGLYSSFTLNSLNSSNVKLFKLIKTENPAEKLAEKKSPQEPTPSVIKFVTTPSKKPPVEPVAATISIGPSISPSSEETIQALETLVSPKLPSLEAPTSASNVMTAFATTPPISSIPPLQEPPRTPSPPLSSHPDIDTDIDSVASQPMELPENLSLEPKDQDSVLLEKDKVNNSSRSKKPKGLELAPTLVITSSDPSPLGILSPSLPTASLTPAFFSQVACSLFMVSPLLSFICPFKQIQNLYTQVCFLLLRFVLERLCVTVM
Summary of the method: as §1

ETV2 = target: T10, ETV2 (Homo sapiens, UniProt O00321 1-342); details: protein: recombinant; tags: N-terminal GST; dsDNA, one strand shown
T10 sequence: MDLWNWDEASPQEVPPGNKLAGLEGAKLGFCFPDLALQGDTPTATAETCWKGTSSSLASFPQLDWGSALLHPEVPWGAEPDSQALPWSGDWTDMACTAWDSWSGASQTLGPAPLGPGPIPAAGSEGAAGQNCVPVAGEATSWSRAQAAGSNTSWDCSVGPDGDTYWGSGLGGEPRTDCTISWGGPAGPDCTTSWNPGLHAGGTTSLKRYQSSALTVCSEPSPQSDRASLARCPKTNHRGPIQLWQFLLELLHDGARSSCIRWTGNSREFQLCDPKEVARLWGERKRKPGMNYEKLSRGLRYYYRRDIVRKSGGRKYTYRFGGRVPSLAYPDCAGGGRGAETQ
Summary of the method: as §1

ELF3 = target: T11, ELF3 (Homo sapiens, UniProt P78545 1-371); details: protein: recombinant; tags: N-terminal GST; dsDNA, one strand shown
T11 sequence: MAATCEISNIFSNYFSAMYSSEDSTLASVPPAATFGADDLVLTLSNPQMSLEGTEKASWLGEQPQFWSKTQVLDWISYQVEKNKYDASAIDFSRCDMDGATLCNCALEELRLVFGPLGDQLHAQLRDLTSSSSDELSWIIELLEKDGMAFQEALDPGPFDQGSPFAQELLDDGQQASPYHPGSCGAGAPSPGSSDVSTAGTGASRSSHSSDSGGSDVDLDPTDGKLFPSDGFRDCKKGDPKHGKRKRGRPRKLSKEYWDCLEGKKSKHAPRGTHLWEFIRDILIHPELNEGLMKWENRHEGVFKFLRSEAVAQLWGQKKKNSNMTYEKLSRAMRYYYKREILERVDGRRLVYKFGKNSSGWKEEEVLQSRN
Summary of the method: as §1

CRX = CRX (Homo sapiens, UniProt O43186 1-299); details: protein: recombinant; tags: N-terminal GST; dsDNA, one strand shown
Summary of the method: as §1

ETV1 = ETV1 (Homo sapiens, UniProt P50549 1-477); details: protein: recombinant; tags: N-terminal GST; dsDNA, one strand shown
Summary of the method: as §1

ELF1, sequence (P32519 whole entry): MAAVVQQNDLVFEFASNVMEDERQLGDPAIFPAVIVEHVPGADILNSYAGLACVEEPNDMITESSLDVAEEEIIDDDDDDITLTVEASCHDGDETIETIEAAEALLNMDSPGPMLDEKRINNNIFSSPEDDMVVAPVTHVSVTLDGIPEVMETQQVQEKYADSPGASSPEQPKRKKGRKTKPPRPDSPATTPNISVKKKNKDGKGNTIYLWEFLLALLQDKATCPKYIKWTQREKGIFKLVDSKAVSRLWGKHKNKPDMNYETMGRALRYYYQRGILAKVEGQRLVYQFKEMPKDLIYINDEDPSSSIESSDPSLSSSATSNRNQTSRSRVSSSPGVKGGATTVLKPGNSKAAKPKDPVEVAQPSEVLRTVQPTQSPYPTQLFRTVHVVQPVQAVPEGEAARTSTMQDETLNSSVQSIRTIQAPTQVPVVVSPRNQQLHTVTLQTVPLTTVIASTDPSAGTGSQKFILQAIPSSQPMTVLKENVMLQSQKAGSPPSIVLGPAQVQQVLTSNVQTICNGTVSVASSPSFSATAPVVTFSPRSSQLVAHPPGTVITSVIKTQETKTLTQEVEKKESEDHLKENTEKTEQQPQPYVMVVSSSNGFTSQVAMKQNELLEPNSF
SPIB, sequence (Q01892 whole entry): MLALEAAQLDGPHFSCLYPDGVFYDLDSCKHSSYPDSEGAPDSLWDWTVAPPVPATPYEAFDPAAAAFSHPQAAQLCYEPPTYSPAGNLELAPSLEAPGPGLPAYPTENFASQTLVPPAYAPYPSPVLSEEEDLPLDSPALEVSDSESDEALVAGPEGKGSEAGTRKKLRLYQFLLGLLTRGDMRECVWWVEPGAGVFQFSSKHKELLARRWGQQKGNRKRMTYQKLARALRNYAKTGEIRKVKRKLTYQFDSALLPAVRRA
ETV5, sequence (P41161 whole entry): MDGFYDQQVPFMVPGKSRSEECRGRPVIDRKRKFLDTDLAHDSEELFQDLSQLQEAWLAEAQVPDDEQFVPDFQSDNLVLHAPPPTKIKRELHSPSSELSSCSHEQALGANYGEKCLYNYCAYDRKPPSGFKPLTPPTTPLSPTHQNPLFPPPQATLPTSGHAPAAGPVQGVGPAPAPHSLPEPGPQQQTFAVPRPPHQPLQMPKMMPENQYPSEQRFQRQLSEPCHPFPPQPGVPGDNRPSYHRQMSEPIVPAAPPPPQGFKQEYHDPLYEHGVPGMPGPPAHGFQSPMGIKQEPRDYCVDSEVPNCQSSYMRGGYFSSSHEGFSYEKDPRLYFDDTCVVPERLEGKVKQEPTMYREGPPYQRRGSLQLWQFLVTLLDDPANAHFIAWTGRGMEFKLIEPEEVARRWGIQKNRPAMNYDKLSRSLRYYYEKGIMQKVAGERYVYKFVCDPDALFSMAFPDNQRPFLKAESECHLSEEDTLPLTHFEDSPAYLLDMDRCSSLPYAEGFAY
CRX, sequence (O43186 whole entry): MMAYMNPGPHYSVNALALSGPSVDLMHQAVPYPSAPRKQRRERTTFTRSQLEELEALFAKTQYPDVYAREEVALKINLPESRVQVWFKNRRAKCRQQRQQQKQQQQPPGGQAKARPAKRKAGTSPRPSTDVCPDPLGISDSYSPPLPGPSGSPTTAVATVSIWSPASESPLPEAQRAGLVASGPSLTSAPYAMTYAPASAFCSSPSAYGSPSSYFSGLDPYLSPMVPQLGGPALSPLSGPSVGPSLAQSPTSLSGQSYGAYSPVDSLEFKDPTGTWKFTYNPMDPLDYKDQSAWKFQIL
HSF1, sequence (Q00613 whole entry): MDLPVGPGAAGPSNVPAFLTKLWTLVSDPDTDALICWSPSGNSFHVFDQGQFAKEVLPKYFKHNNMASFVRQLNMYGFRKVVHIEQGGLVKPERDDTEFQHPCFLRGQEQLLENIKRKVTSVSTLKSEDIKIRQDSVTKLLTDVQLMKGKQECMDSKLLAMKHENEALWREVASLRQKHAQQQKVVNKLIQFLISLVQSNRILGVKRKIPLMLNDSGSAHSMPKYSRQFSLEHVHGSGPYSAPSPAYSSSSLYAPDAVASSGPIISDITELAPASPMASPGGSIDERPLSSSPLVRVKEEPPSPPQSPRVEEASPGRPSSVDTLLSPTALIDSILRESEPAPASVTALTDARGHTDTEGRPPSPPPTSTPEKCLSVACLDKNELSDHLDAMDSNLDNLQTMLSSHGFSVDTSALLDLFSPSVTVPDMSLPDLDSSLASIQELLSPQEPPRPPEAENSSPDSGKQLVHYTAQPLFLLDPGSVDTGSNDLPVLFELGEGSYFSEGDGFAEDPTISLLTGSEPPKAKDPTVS
ETV1, sequence (P50549 whole entry): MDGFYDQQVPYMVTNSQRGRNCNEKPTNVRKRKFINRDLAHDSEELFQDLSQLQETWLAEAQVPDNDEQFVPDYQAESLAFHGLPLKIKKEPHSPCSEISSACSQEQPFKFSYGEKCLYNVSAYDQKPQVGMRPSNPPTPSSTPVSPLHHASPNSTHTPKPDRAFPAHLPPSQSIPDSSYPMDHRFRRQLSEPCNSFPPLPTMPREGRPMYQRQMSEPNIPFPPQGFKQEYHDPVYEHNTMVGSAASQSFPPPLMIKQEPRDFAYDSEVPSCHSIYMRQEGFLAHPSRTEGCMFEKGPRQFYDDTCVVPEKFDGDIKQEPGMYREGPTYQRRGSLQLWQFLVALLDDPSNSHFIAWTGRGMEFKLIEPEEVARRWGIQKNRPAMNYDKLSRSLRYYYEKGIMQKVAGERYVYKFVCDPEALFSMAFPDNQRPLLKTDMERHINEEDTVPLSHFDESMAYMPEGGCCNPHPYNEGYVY
ELF4, sequence (Q99607 whole entry): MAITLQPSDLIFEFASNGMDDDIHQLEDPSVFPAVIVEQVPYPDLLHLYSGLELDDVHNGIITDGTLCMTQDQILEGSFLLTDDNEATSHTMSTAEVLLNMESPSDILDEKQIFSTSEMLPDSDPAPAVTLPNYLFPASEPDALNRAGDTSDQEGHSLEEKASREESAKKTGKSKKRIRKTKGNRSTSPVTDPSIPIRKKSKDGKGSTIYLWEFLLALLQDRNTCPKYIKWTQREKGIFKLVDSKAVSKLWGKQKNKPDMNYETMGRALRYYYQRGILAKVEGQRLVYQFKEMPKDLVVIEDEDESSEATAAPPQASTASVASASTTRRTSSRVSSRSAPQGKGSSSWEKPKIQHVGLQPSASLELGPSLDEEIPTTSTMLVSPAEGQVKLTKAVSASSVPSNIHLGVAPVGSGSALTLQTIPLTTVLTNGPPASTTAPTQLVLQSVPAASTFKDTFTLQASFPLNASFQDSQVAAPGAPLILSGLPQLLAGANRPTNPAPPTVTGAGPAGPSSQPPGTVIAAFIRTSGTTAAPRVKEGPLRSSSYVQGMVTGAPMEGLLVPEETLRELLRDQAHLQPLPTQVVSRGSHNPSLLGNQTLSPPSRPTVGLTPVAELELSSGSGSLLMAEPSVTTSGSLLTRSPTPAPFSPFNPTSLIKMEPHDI

TTACCA
binding signal (FLI1): 1.12 fold enrichment (6-mer frequency, TF over GST control)
binding signal (ELK1): 1.06 fold enrichment (6-mer frequency, TF over GST control)
binding signal (GABPA): 1.04 fold enrichment (6-mer frequency, TF over GST control)
binding signal (ERG): 1.11 fold enrichment (6-mer frequency, TF over GST control)
binding signal (ELF1): 1.13 fold enrichment (6-mer frequency, TF over GST control)
binding signal (EHF): 1.03 fold enrichment (6-mer frequency, TF over GST control)
binding signal (SPI1): 1.11 fold enrichment (6-mer frequency, TF over GST control)
binding signal (SPIB): 1.12 fold enrichment (6-mer frequency, TF over GST control)
binding signal (ELK3): 1.14 fold enrichment (6-mer frequency, TF over GST control)
binding signal (FEV): 1.09 fold enrichment (6-mer frequency, TF over GST control)
binding signal (ETV5): 1.04 fold enrichment (6-mer frequency, TF over GST control)
binding signal (HSF1): 1.47 fold enrichment (6-mer frequency, TF over GST control)
binding signal (SPIC): 1.09 fold enrichment (6-mer frequency, TF over GST control)
binding signal (ELF4): 1.04 fold enrichment (6-mer frequency, TF over GST control)
binding signal (ELK4): 1.04 fold enrichment (6-mer frequency, TF over GST control)
binding signal (ETV2): 1.13 fold enrichment (6-mer frequency, TF over GST control)
binding signal (ELF3): 1.1 fold enrichment (6-mer frequency, TF over GST control)
binding signal (CRX): 1.74 fold enrichment (6-mer frequency, TF over GST control)
binding signal (ETV1): 1.05 fold enrichment (6-mer frequency, TF over GST control)

Reference: publication PMC7862700, “An all-to-all approach to the identification of sequence-specific readers for epigenetic DNA modifications on cytosine”
